# Experimental data as given in PubChem BioAssay (NCATS).
# Records with an inconclusive call do not appear. Entries that show only a call come without a potency. The source made the active and inactive calls. Unless noted, calls follow the shape of the dose curve; as a rule, active = well fitted inhibition curve with a large enough effect; inconclusive = small, poorly fitted or top-dose-only effect; inactive = no such curve, though single readings can be large or run the other way.
# How the values were obtained:
# [1] = target: Aldehyde dehydrogenase, mitochondrial (Homo sapiens) (UniProt P05091); experiment: qHTS for Inhibitors of the Aldehyde Dehydrogenase Family (ALDH2) Confirmatory screens (AID 2061303; active = well fitted inhibition curve with a large enough effect; title and protocol of this record describe different tests; also: nearly all actives have a fitted effect of over 45% in size; also: potency is read from the fitted curve at half-maximal effect)
# [2] = target: Retinal dehydrogenase 2 (Homo sapiens) (UniProt O94788); experiment: qHTS for Inhibitors of the Aldehyde Dehydrogenase Family (ALDH1A2) Confirmation screens (AID 2061314); also: nearly all actives have a fitted effect of over 65% in size; also: potency is read from the fitted curve at half-maximal effect
# [3] = target: Retinaldehyde dehydrogenase 3 (Homo sapiens) (UniProt P47895); experiment: qHTS for Inhibitors of the Aldehyde Dehydrogenase Family (ALDH1A3) Primary screen (AID 2061315)
# [4] = target: Aldehyde dehydrogenase 1A1 (Homo sapiens) (UniProt P00352); experiment: qHTS for Inhibitors of the Aldehyde Dehydrogenase Family (ALDH1A1) Confirmatory screens (AID 2061316); also: nearly all actives have a fitted effect of over 65% in size; also: potency is read from the fitted curve at half-maximal effect
# [5] = target: Retinaldehyde dehydrogenase 3 (Homo sapiens) (UniProt P47895); experiment: qHTS for Inhibitors of the Aldehyde Dehydrogenase Family (ALDH1A3) Confirmatory screens (AID 2061311); also: potency is read from the fitted curve at half-maximal effect; nearly all actives have a fitted effect of over 60% in size
# [6] = qHTS for Inhibitors of the Aldehyde Dehydrogenase Family (ALDH1A2, ALDH1A3, ALDH2, ALDH3A1) (AID 2061307); also: nearly all actives have a fitted effect of over 50% in size; as to potency: test system not described further here; potency is read from the fitted curve at half-maximal effect
smiles,measurement,setting,value
COc1ccc(S(=O)(=O)N2CCC3(CC2)CC(CC(=O)NC2CC2)CCO3)cc1 (stereo not drawn),Potency,[1],inactive
same,Potency,[2],inactive
CC(C)(C)OC(=O)N1CCN(c2ccc(NCc3ccc(-c4ccc(C#N)cc4)s3)cc2)CC1,Potency,[1],0.179 µM (active)
same,Potency,[2],inactive
same,Potency,[3],inactive
same,Potency,[4],12.7 µM (active)
CC(=O)Nc1sc2c(c1-c1nc3ccccc3s1)CCN(Cc1ccccc1)C2,Potency,[1],inactive
same,Potency,[5],25.1 µM (active)
same,Potency,[3],inactive
NC(=O)c1c(NC(=O)c2ccco2)sc2c1CCCC2,Potency,[1],8.96 µM (active)
same,Potency,[2],10.1 µM (active)
same,Potency,[3],inactive
same,Potency,[4],3.57 µM (active)
O=C1c2ccccc2NC(c2ccc(-c3cccc(F)c3)o2)N1O (stereo not drawn),Potency,[1],20.1 µM (active)
same,Potency,[3],inactive
same,Potency,[4],6.34 µM (active)
COC(=O)[C@H](Cc1ccc(OC)cc1)NC(=O)[C@@H]1CNCCN1S(=O)(=O)c1ccccc1,Potency,[1],inactive
same,Potency,[2],inactive
COc1ccc(-c2no[n+]([O-])c2C#N)cc1,Potency,[1],inactive
same,Potency,[3],inactive
CCN1c2cc(C(=O)Nc3ccc(C#N)cc3)ccc2C(=O)N2CCCCCC21 (stereo not drawn),Potency,[1],inactive
same,Potency,[4],6.47 µM (active)
CC(C)c1ccc(NC(=O)N2CCN(c3ccc(Cl)c(Cl)c3)CC2)cc1,Potency,[1],inactive
same,Potency,[4],inactive
CC(C)NS(=O)(=O)c1ccc(OCC(=O)N2CCN(c3ccccc3F)CC2)cc1,Potency,[1],inactive
same,Potency,[2],inactive
CC(=O)N1CCN(c2nc(-c3ccc(Br)cc3)cs2)CC1,Potency,[1],25.1 µM (active)
same,Potency,[5],12.6 µM (active)
same,Potency,[3],inactive
same,Potency,[4],inactive
CC(C)NC(=O)c1nc(-c2cccnc2)c2cnccn12,Potency,[1],inactive
same,Potency,[4],inactive
COc1cc(F)ccc1-c1ccnc2nc(Cc3ccc(F)cc3)nn12,Potency,[1],inactive
same,Potency,[4],inactive
COc1ccc(/C=C/c2onc(C)c2S(=O)(=O)N2CCC(C(=O)N3CCc4ccccc4C3)CC2)cc1,Potency,[6],inactive
COc1ccc(-n2c(C)c(C(=O)O)c3cc(O)ccc32)cc1,Potency,[6],inactive
CN(C)c1ccc(C(=O)Nc2nnc(C3=COCCO3)o2)cc1,Potency,[6],inactive
O=Cc1ccc(N2Cc3ccccc3C2)cc1,Potency,[6],inactive
FC(F)(F)c1ccnn1-c1nc(-c2ccccc2Cl)cs1,Potency,[6],inactive
COc1cccc(NC(=O)c2cc3ccccc3[nH]c2=O)c1,Potency,[6],inactive
CC(=O)c1cccc(Nc2cc(C)nc3nc(-c4ccccc4C)nn23)c1,Potency,[6],inactive
CNc1nc2c(s1)C(c1ccccc1Br)CC(=O)N2 (stereo not drawn),Potency,[6],10.1 µM (active)
NCC(=O)Nc1cccc(-c2nn3c(=O)cc(N4CCNCC4)nc3s2)c1,Potency,[6],inactive
Ic1ccc(CN2CCC(N(CCc3ccccc3)Cc3ccccc3)CC2)cc1,Potency,[6],inactive
Nc1nc(NCc2ccccc2)c2ccccc2n1,Potency,[6],10 µM (active)
COc1ccc(-n2nc(C(=O)Nc3ccc(Cl)cn3)c3c4ccccc4n(C)c3c2=O)cc1,Potency,[6],inactive
COc1ccc(C(=O)N=Nc2c(O)n(Cc3c(Cl)cccc3Cl)c3ccccc23)cc1,Potency,[6],inactive
CSc1sc(C(=O)NN)c2c1C(O)CCC2 (stereo not drawn),Potency,[6],22.5 µM (active)
COc1cccc(NC(=O)c2cc3c(-c4ccc(Cl)cc4)nn(C)c3s2)c1,Potency,[6],inactive
COc1ccc(C(=O)O/N=C(\N)c2ccccn2)cc1,Potency,[6],0.538 µM (active)
O=C(CSc1n[nH]c2nc3ccccc3n12)Nc1cc(C(F)(F)F)ccc1Cl,Potency,[6],15.8 µM (active)
O=C(O)c1csc(-n2[nH]c(-c3c(F)cccc3F)cc2=O)n1,Potency,[6],inactive
CC(=O)c1c(C)n(-c2ccc(N(C)C)cc2)c2ccc(O)cc12,Potency,[6],inactive
O=C(N/N=C/c1ccco1)c1cccc(F)c1,Potency,[6],inactive
COc1cccc(Nc2nc(C)c(C(=O)Nc3ccccc3)s2)c1,Potency,[6],inactive
CN(C)CCCN1c2ccc([N+](=O)[O-])cc2CCc2cc([N+](=O)[O-])ccc21,Potency,[6],inactive
NC(=O)c1ccc(OCc2nc(-c3ccc(C(F)(F)F)cc3)no2)cc1,Potency,[6],inactive
Cc1ncccc1NC(=O)c1cccs1,Potency,[6],inactive
COC(=O)CNCc1c(O)ccc2ccccc12,Potency,[6],6.34 µM (active)
O=C(Nc1nnc(Cc2ccccc2)s1)c1ccc(F)c(F)c1,Potency,[6],inactive
Cc1cc(=O)n2[nH]c(NC(=O)c3cccnc3)nc2n1,Potency,[6],inactive
COc1cccc(CNc2ccc(S(=O)(=O)Nc3nc4ccccc4[nH]3)cc2)c1O,Potency,[6],inactive
O=C(c1ccco1)N1CCN(Cc2nc3ccccc3c(=O)n2-c2ccccc2Oc2ccccc2)CC1,Potency,[6],inactive
COc1ccc2c(c1)C(C)(CCN(C)C)C(=O)N2C (stereo not drawn),Potency,[6],inactive
Fc1cccc(F)c1CNCc1cccnc1-n1cccn1,Potency,[6],3.98 µM (active)
COc1ccc(CN2CCN(C(=O)c3cc4c(s3)CCC4)CC2)cc1,Potency,[6],inactive
CCOCCNC(=O)N1CCN(c2nc(C)cs2)CC1,Potency,[6],14.1 µM (active)
COc1ccc(-n2c(CSCc3ccccc3)c(C(C)=O)c3cc(O)ccc32)cc1,Potency,[6],inactive
COC(=O)c1ccc(CN2CCC(N(CCc3ccccc3)Cc3ccccc3)CC2)cc1,Potency,[6],inactive
Cn1c(=O)n(C)c2cc(N3CCCC3)c(NC(=O)Nc3ccccc3)cc21,Potency,[6],inactive
NC(=O)c1cccc2c1CCCN2C(=O)c1csc(-c2ccc(Cl)cc2)n1,Potency,[6],inactive
COCc1ccc(-c2nn(Cc3ccccc3)c3ccccc23)o1,Potency,[6],11.3 µM (active)
O=C(c1cc(-c2ccccc2Cl)nc2ccccc12)N1CCN(c2ccccc2O)CC1,Potency,[6],inactive
